The nature of assay [1]: resazurin metabolic signal in HepG2 cells – cell-based, resazurin fluorescence, 24 h, PK04 Diversity Set, profiling panel (AID 1172). To be noted: HepG2 viability, higher = more signal. In general terms: Resazurin is reduced to fluorescent resorufin, in cell work by metabolically active cells.
A short description of assay [2]: budding yeast growth changes without added modifier – OD600, strain BY4716, 24 h, basal condition, primary screen (AID 1173). To be noted: S. cerevisiae BY4716 growth, OD600, 24 h; higher = more signal, called active from +8 up or from −8 down.
Assay [3] can be described thus: viability profiling in MM1S myeloma cells – cell-based, resazurin fluorescence, basal, 24 h, PK04 Diversity Set, profiling panel (AID 1174).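 Note: MM1S multiple myeloma cell line.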 To be noted: higher = more signal, called active from +8 up or from −8 down.
Assay [4] has as its target Dihydroorotate dehydrogenase (quinone), mitochondrial (Plasmodium falciparum (isolate 3D7)) (UniProt Q08210). In words: inhibition of P. falciparum DHODH – biochemical, C-terminal His tag, absorbance 600 nm, primary screen (AID 1175).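 Note: recombinant parasite enzyme with a five histidine tag at its C terminus.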 To be noted: PfDHODH enzyme, DCIP absorbance 600 nm; higher = more signal, called active from +8 up or from −8 down.
Assay [5] is described as follows: inhibition of PAO1 biofilm formation – strain PAO1, LB-PBS medium, absorbance 600 nm, primary screen (AID 1176). To be noted: P. aeruginosa PAO1 growth/biofilm, A600, 12 h; higher = more signal.
A short description of assay [6]: growth modulation of vineyard yeast isolate – strain RM11-1a, OD600, basal, 24 h, primary screen (AID 1177).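 Note: cultures grown under basal conditions with no added stressor.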 To be noted: S. cerevisiae RM11-1a growth, OD600, 24 h; higher = more signal, called active from +8 up or from −8 down.
The nature of assay [7]: growth of efflux-deficient E. coli DRC39 – strain DRC39, OD650, 24 h, E. coli filamentation inducers, primary screen (AID 1178).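 Note: growth measured as culture turbidity by optical density at 650 nm.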 To be noted: E. coli DRC39 acrAB, higher = more signal, called active from +8 up or from −8 down.
Assay [8] is described as follows: growth of efflux-deficient E. coli DRC39 – strain DRC39, OD650, 48 h, E. coli filamentation inducers, primary screen (AID 1179).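 Note: screen aims at cell division blockers that make cells filament.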 To be noted: E. coli DRC39 delta-acrAB growth, higher = more signal, called active from +8 up or from −8 down.
Assay [9] can be described thus: viability profiling in RPMI8226 myeloma cells – cell-based, resazurin fluorescence, basal, 24 h, PK04 Diversity Set, profiling panel (AID 1180).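 Note: RPMI8826 multiple myeloma cell line at 5000 cells per well.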 To be noted: higher = more signal.
Assay [10] has as its target E3 ubiquitin-protein ligase XIAP (Homo sapiens) (UniProt P98170). In words: small molecules binding XIAP protein – biophysical, small-molecule microarray, fluorescence 635 nm, primary screen (AID 1181).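 Note: score merges 667 nm emission and signal to noise over triplicate slides.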 To be noted: higher = more signal.
Assay [11] has as its system XIP peptide (Xip251-270) binding. In words: XIP fragment 251-270 binding compounds – biochemical, small-molecule microarray, fluorescence 635/667 nm, 0.1 µg/mL protein, primary screen (AID 1182). To be noted: fluorescent protein binding, 635 nm, higher = more signal, called active from +8 up or from −8 down.
Another assay relates to XIP peptide (Xip251-270). The assay can be described thus: compounds binding XIP fragment 251-270 – biochemical, small-molecule microarray, fluorescence 635/667 nm, 0.5 µg/mL protein, primary screen (AID 1183). To be noted: fluorescence 635 nm, higher = more signal.
Assay [12] can be described thus: blood-stage malaria parasite viability loss – strain 3D7, DAPI fluorescence, 100 nL, primary screen (AID 1184).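 Note: parasites grown inside human red blood cells in medium with human serum.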 To be noted: P. falciparum 3D7 growth, 3 d, higher = more signal.
The target in assay [13] is Homeobox protein Hox-A13 (Mus musculus) (UniProt Q62424). The assay can be described thus: disruptors of Hoxa13 oligonucleotide interaction – biochemical, fluorescence polarization, labeled oligonucleotide, primary screen (AID 1185). To be noted: Hoxa13:DNA binding, 15 min, higher = more signal, called active from +8 up or from −8 down. (In general: Polarisation of emitted light reports the rotation of a fluorescent probe.)

Assay [14] can be described thus: blockers of DNA damage checkpoint Chk1 activation – imaging, HeLa, hydroxyurea, phospho-Chk1 antibody, percent positive cells, primary screen (AID 1186). To be noted: hydroxyurea-induced phospho-Chk1 immunofluorescence imaging, higher = more signal.
Assay [15] is described as follows: blockers of DNA damage checkpoint Chk1 activation – imaging, HeLa, hydroxyurea, phospho-Chk1 nuclear intensity, primary screen (AID 1187). To be noted: hydroxyurea-induced phospho-Chk1 immunofluorescence imaging, higher = more signal.

Active and inactive are the calls of the source. Unless noted, the rule behind the calls is not given here.

E3 ubiquitin-protein ligase XIAP (Homo sapiens), sequence (P98170 whole entry, looked up, the tested form may be a part): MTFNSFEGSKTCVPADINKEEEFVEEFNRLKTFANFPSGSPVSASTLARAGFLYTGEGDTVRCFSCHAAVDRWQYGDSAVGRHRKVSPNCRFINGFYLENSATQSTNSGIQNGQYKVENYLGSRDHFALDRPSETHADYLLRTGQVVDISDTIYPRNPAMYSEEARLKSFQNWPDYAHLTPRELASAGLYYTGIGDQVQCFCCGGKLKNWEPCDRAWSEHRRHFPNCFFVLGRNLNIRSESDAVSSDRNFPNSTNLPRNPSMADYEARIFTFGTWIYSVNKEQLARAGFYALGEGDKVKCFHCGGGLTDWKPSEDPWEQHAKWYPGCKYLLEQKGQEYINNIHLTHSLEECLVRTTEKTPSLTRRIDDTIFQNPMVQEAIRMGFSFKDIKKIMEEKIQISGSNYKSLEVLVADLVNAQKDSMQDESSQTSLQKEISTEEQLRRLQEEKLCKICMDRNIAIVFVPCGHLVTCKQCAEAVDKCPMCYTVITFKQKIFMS
Homeobox protein Hox-A13 (Mus musculus), sequence (Q62424 whole entry, looked up): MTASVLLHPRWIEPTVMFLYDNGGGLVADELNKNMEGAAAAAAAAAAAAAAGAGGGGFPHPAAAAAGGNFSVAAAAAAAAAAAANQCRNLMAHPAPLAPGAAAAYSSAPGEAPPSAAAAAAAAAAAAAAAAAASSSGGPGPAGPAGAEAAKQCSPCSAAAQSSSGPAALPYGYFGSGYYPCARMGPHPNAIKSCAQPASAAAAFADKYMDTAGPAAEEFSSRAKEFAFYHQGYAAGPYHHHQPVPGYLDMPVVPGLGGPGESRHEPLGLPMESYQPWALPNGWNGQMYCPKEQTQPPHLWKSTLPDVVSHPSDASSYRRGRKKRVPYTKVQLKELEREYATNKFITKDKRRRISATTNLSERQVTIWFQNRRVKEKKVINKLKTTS
Dihydroorotate dehydrogenase (quinone), mitochondrial (Plasmodium falciparum (isolate 3D7)), sequence (Q08210 whole entry, looked up): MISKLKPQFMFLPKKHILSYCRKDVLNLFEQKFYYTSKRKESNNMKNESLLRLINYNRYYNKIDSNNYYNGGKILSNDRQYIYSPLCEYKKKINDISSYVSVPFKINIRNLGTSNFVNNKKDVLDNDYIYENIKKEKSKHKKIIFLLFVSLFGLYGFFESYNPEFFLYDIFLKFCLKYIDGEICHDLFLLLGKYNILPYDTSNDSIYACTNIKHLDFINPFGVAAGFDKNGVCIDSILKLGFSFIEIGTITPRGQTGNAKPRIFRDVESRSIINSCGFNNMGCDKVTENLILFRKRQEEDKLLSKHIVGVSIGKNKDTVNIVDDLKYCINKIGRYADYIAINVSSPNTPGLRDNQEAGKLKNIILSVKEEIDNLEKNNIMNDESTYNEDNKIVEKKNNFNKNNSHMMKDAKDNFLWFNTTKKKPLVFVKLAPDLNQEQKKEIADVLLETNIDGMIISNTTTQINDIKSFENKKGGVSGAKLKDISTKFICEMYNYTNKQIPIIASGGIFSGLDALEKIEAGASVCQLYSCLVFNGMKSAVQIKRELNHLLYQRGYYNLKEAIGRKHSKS

For the molecule `C=CCNC(=O)[C@H]1[C@@H]2C(=O)O[C@@H](c3ccccc3)[C@@H](c3ccccc3)N2[C@@H](c2ccc(OCCO)cc2)[C@]12C(=O)Nc1ccc(C#CC3(O)CCCCCC3)cc12`, the z-score in assay [1] is -0.311; in [2], 0.868 (inactive); in [3], -0.823 (inactive); in assay [5], 0.898 (inactive); in [6] it was 2.62 (inactive); in [7] it was 0.352 (inactive). For the same molecule, the z-score in assay [8] is 0.988 (inactive); in assay [9] it was -0.987; in [12], -2.09; in [13], -1.83 (inactive); in [14], 0.541 (inactive); in [15], 1.15 (inactive). In addition, the composite z-score in assay [4] was -0.0685 (inactive); in assay [10], -0.224; in assay [11] it was 0.38 (inactive); with XIP peptide (Xip251-270), 0.821.

Regarding `C=CC1c2cc(O)c(OC)cc2CCN1C` (centres undefined), the z-score was -0.582 in [1]; -0.457 (inactive) in [2]; -0.728 (inactive) in assay [3]; -0.283 (inactive) in assay [5]; -0.071 (inactive) in [6]; -0.0683 (inactive) in [7]. Also, the z-score is 0.113 (inactive) in [8]; -1.16 in [9]; 0.166 in assay [12]; -3.83 (inactive) in [13]; 0.298 (inactive) in assay [14]; 0.468 (inactive) in [15]. Besides, the composite z-score was -3.34 (inactive) in assay [4], 0.031 in assay [10], 0.767 (inactive) in [11] and 0.543 with XIP peptide (Xip251-270).

As for `[N-]=[N+]=Nc1ccccc1C[C@@]1(C(=O)NCc2ccccc2)N=C(c2ccc(OCCCO)cc2)O[C@@H]1c1ccccc1N=[N+]=[N-]`, the z-score in assay [1] is -0.664; in assay [2], -0.353 (inactive); in assay [3] it was -2.18 (inactive); in assay [5], 0.689 (inactive); in [6], 0.105 (inactive); in [7], 0.969 (inactive). The z-score in assay [8] was -0.289 (inactive); in assay [9], -2.89; in [12], -2.76; in assay [13] it was -0.454 (inactive); in assay [14], -0.747 (inactive); in assay [15], -1.1 (inactive). In addition, the composite z-score in assay [4] was 0.366 (inactive); in assay [10] it was -0.113; in assay [11] it was 1.46 (inactive); in the assay on XIP peptide (Xip251-270), 0.729.

Consider `NC(=O)NCC#Cc1ccc2c(c1)[C@]1(C(=O)N2)[C@H](c2ccc(OCCO)cc2)N2[C@H](c3ccccc3)[C@H](c3ccccc3)OC(=O)[C@H]2[C@@H]1C(=O)O`, for which the z-score was -0.983 in assay [1]; -0.434 (inactive) in assay [2]; 0.117 (inactive) in assay [3]; 1.01 (inactive) in [5]; -0.264 (inactive) in [6]; 0.427 (inactive) in [7]. The z-score in assay [8] was -0.533 (inactive); in assay [9], 0.15; in assay [12] it was -1.17; in assay [13] it was -5.33 (inactive); in [14] it was 0.31 (inactive); in [15] it was 0.2 (inactive). In addition, the composite z-score in [4] is -0.996 (inactive); in [10] it was -0.0013; in [11], 0.348 (inactive); in the assay with XIP peptide (Xip251-270), -0.0846.

On to `COCCOC(=O)N1C(=O)[C@@]2(c3cc(C#CCNC(N)=O)ccc31)[C@H](C(=O)Nc1nc3ccccc3s1)[C@H]1C(=O)O[C@H](c3ccccc3)[C@H](c3ccccc3)N1[C@@H]2c1ccccc1OCCO`, for which the z-score in assay [1] was 0.0277; in [2] it was 0.21 (inactive); in assay [3], -0.482 (inactive); in assay [5], 3.44 (inactive); in assay [6] it was 2.32 (inactive); in assay [7], 0.405 (inactive). Also, the z-score in [8] was 1.14 (inactive); in [9], -1.01; in assay [12] it was -1.78; in assay [13], 2.01 (inactive); in [14], -0.339 (inactive); in [15], -0.644 (inactive). The composite z-score was -0.845 (inactive) in assay [4], -0.155 in assay [10], 0.278 (inactive) in assay [11] and 0.634 in the assay with XIP peptide (Xip251-270).

As to `COC(=O)C(CC#Cc1ccc2c(c1)[C@]1(C(=O)N2)[C@H](c2ccc(OCCO)cc2)N2[C@H](c3ccccc3)[C@H](c3ccccc3)OC(=O)[C@H]2[C@@H]1C(=O)N1CCCCCCC1)C(=O)OC`, the z-score is -0.198 in assay [1]; 1.12 (inactive) in [2]; -0.223 (inactive) in [3]; 2.9 (inactive) in assay [5]; 1.3 (inactive) in assay [6]; -0.8 (inactive) in assay [7]. The z-score was 0.136 (inactive) in [8]; -1.02 in assay [9]; -2.24 in assay [12]; -14.6 (active) in [13]; -0.224 (inactive) in [14]; -0.197 (inactive) in assay [15]. Also, the composite z-score was 0.365 (inactive) in assay [4], 0.997 in assay [10], 2.15 (inactive) in assay [11] and 0.812 in the assay on XIP peptide (Xip251-270).

For the molecule `CC(C)C[C@H]1NC(=O)C([C@@H](C)OCc2ccccc2)NC(=O)[C@@]23C(=O)N[C@@H](Cc4ccccc4)C2[C@H](C)[C@@]2(C)O[C@H]2C3/C=C/C/C=C\CNC1=O` (some centres undefined), the z-score is -0.662 in [1]; -0.0256 (inactive) in assay [2]; -0.521 (inactive) in assay [3]; 0.294 (inactive) in [5]; -0.3 (inactive) in [6]; 0.12 (inactive) in assay [7]. The z-score in assay [8] was -0.0809 (inactive); in assay [9], -0.0732; in assay [12] it was -2.23; in assay [13], -6.86 (inactive); in [14] it was -0.762 (inactive); in [15] it was -0.732 (inactive). In addition, the composite z-score in assay [4] is -0.116 (inactive); in assay [10], 0.172; in [11] it was 0.304 (inactive); in the assay on XIP peptide (Xip251-270), 0.22.

As for `CC(C)[Si](C#CCCc1ccccc1)(O[C@H](c1ccccc1)c1cn(Cc2ccccc2)nn1)C(C)C`, the z-score in assay [1] was 1.5; in assay [2] it was -8.07 (active); in assay [3], -0.016 (inactive); in [5], -0.206 (inactive); in assay [6] it was 0.129 (inactive); in assay [7], -0.0409 (inactive). Moreover, the z-score is 0.451 (inactive) in [8]; -0.052 in [9]; -0.374 in assay [12]; -1.64 (inactive) in assay [13]; -1.18 (inactive) in assay [14]; -1.16 (inactive) in [15]. The composite z-score in [4] was -0.262 (inactive); in assay [10], -0.0117; in assay [11], -0.0657 (inactive); in the assay with XIP peptide (Xip251-270) it was 0.574.

On to `CCCCC(O)C1C=CC2C(=O)N(c3ccccc3)C(=O)C2N1Nc1ccc(C#N)cc1` (centres undefined), for which the z-score is -0.438 in [1]; -1.03 (inactive) in assay [2]; 0.0125 (inactive) in assay [3]; 0.999 (inactive) in assay [5]; 0.63 (inactive) in assay [6]; 0.172 (inactive) in assay [7]. The z-score in [8] was -0.465 (inactive); in [9], 0.628; in assay [12] it was 0.832; in [13] it was -3.62 (inactive); in assay [14], 0.194 (inactive); in assay [15], 0.404 (inactive). The composite z-score in assay [4] is 0.318 (inactive); in assay [10] it was 0.169; in [11], 1 (inactive); with XIP peptide (Xip251-270), 0.109.

These data come from PubChem BioAssay.
